# Test results published in PubChem BioAssay (NCATS).
# Results filed as inconclusive are left out. A number with no mark means an inactive call. The source made the active and inactive calls. The call rests on the fitted dose curve; in most records, active means well fitted cell-killing curve with a large enough effect; inconclusive means small, poorly fitted or top-dose-only effect, or effect the other way; inactive means flat fitted curve, though single readings scatter. Starred links: 1 amine or outer side, 2 acyl side, 3 side chain; linkers in the order of their positions; H or OH if unused. Positions of bridges follow the written chain, without caps; N, C: chain ends. Non-standard residues stand in square brackets, D forms with d. Residues, ends and D or L forms follow the SMILES beside them. Chains are numbered I, II in the order given. *: point of attachment. Actinocin(9to1) = Cc1c2oc3c(C)ccc(C(=O)[*:1])c3nc-2c(C(=O)[*:2])c(N)c1=O; NMeV = CN[CH](C(=O)O)C(C)C; Nva = CCC[C@H](N)C(=O)O; Cbz = O=C(OCc1ccccc1)*; Sar = CNCC(=O)O
# Assay: qHTS of pediatric cancer cell lines to identify multiple opportunities for drug repurposing: Confirmatory screen for Rh18 cells (AID 1347125); further: nearly all actives have a fitted effect of over 55% in size
# Settings: Rh18 rhabdomyosarcoma cells, viability; series mostly up to 45.9 µM; activity change, negative = cytotoxic: at the top concentration
# Text: Drug repurposing or repositioning has been offered as a strategy for drug development in oncology programs. This approach has special potential for childhood cancers and other rare or orphan diseases, where the expected return on new drug development has been a disincentive to pharmaceuticals.
# In this project we exploit the poly-pharmacology of drugs to discover new indications via phenotypic screening of a panel of 19 well-characterized cell lines derived from solid tumors seen in children and adolescents. The goal is to identify approved drugs with previously unrecognized anticancer properties that has the potential to reveal new mechanisms and biological processes involved in carcinogenesis or drug resistance. We employed a titration-based paradigm (quantitative high-throughput screening or qHTS), where all compounds were tested at multiple concentrations for their effect on cell viability. Concentration-response curves (CRCs) were derived directly from the primary screen, and both potency and efficacy values were used to identify compounds with robust bioactivity profiles. We screened the NIH Chemical Genomics Center (NCGC) Pharmaceutical Collection (NPC) and Mechanism Interrogation Plate (MIPE) small molecule collections of approved and investigational compounds against these cell lines; and measured metabolically active cells after 48 hours of compound treatment as a proxy for cell viability.
# Assay Submitter: Nathalia J. Martinez, National Center for Advancing Translational Sciences, National Institutes of Health, Rockville, MD, USA; email: natalia.martinez@nih.gov
# [1] Shen, M et al. Quantitative high-throughput phenotypic screening of pediatric cancer cell lines identifies multiple opportunities for drug repurposing. Oncotarget 2017 Dec 19;9(4):4758-4772. PMID 29435139.
# The cells were obtained from University of North Carolina (UNC), Pediatric Preclinical Testing Program (PPT), and Coriell Institute (CI).
# qHTS cell viability assay:
# Cells were assayed in growth media at a density of 500-1,000 cells/well. Five microliters of cells were dispensed into 1,536-well, white, solid-bottom, TC-treated plates (Greiner Bio One) using a multidrop dispenser and incubated at 37 degrees C, 5% CO2, under a humidified atmosphere for 5 hours. Twenty-three nanoliters of compounds and controls (neutral control DMSO or positive control bortezomib at final concentration of 2.3 µM) were subsequently transferred by Kalypsys pintool. For primary screens, the MIPE collection was tested at 11-point dilutions (final concentrations range from 0.78 nM to 46 µM) and the NPC collection at 8-point dilutions (final concentrations range from 0.59 nM to 46 µM). Compounds tested in follow-up screens were assayed at 11-point dilutions. Cells were incubated for 48 hours, followed by addition of 3 µL of CellTiter-Glo (Promega). After a 15 min incubation at room temperature, samples were analyzed for luminescence intensity using a ViewLux High-throughput CCD imager equipped with clear filters.
# On the % scale 0 is the no-effect control and ±100 the full control effect; potency means the concentration at half of the fitted maximal effect.
Structure (SMILES),Potency,"activity change, negative = cytotoxic"
O=C(C=Cc1ccc(CN(CCO)CCc2c[nH]c3ccccc23)cc1)NO,0.233 µM (active),
CC(=O)SCC(Cc1ccccc1)C(=O)NCC(=O)OCc1ccccc1 (stereo not given),,-8.7%
Oc1cc(-c2nc(-c3ccccc3)[nH]c2-c2ccncc2)ccc1Cl,18.5 µM (active),
COc1cccc2c1C(=O)c1c(O)c3c(c(O)c1C2=O)C[C@@](O)(C(=O)CO)C[C@@H]3O[C@H]1C[C@H](N)[C@@H](O)[C@H](C)O1,0.585 µM (active),
O=C(O)C[C@H](O)C[C@H](O)C=Cc1c(C2CC2)nc2ccccc2c1-c1ccc(F)cc1,3.69 µM (active),
COc1cc(C[C@@H](CO)[C@H](CO)Cc2ccc(O)c(OC)c2)ccc1O,,12.9%
O=C(Nc1cc2cc[nH]c2cn1)c1ccccc1,8.27 µM (active),
Cc1cnc(Nc2ccc(N3CCN(C)CC3)cc2)nc1Nc1cccc(S(=O)(=O)NC(C)(C)C)c1,2.93 µM (active),
COC(=O)C=CC(=O)OC,14.7 µM (active),
CCC[C@@H](C=O)NC(=O)[C@H](CC(C)C)NC(=O)[C@H](CC(C)C)NC(=O)OCc1ccccc1 (Cbz-Leu-Leu-[Nva]-aldehyde),3.69 µM (active),
CCC(C=C[C@@H]1OC(=O)C=C[C@H]1C)=C[C@H](C)CC=CC(C)=C[C@@H](C)C(=O)[C@@H](C)[C@H](O)[C@@H](C)CC(C)=CC(=O)O,0.0091 µM (active),
CC(C)(O)Cn1c(NC(=O)c2ccc(-c3cn[nH]c3)s2)nc2cc(CN3CCOCC3)ccc21,1.31 µM (active),
Cn1cc(CNCC2CCN(c3ncc(C(=O)NO)cn3)CC2)c2ccccc21,0.131 µM (active),
COC(=O)[C@@H]1[C@H]2C[C@@H]3c4[nH]c5ccccc5c4CCN3C[C@@H]2CC[C@@H]1O,,-7.02%
CCCCC(=O)O[C@]1(C(=O)CO)[C@@H](C)C[C@H]2[C@@H]3CCC4=CC(=O)C=C[C@]4(C)[C@@]3(F)[C@@H](O)C[C@@]21C,,11%
COc1ccc(C=Cc2cc(OC)c(OC)c(OC)c2)cc1NC(=O)[C@H](N)CO,,-18.8%
C=Cc1c(C)c2cc3nc(cc4[nH]c(cc5nc(cc1[nH]2)C(C)=C5CCC(=O)O)c(CCC(=O)OC)c4C)[C@@]1(C)C3=CC=C(C(=O)OC)[C@H]1C(=O)OC,,-11.4%
CC[C@]12C=CCN3CC[C@@]4(c5cc([C@@]6(C(=O)OC)C[C@H]7C[C@@H](C(C)(F)F)CN(Cc8c6[nH]c6ccccc86)C7)c(OC)cc5N(C)[C@H]4[C@@](O)(C(=O)OC)[C@H]1OC(C)=O)[C@@H]32,,16.5%
CC(C)N1[N]C(=C2C=c3cc(O)ccc3=N2)c2c(N)ncnc21,6.57 µM (active),
O=C(C=CC=Cc1ccc2c(c1)OCO2)N1CCCCC1,,-17.2%

Structure (SMILES),Potency,"activity change, negative = cytotoxic"
CNC(=O)c1ccc(Nc2cc(Nc3ccccc3S(=O)(=O)C(C)C)c3cc[nH]c3n2)nc1,18.5 µM (active),
CCN(CC)CCNC(=O)c1c(C)[nH]c(C=C2C(=O)Nc3ccc(F)cc32)c1C,26.9 µM (active),
Cc1cnc(Nc2ccc(CN3CCOCC3)cc2)nc1Nc1cccc(S(=O)(=O)NC(C)(C)C)c1,9.27 µM (active),
C[C@@]12C(=O)OC(=O)[C@@]1(C)C1CCC2O1,2.93 µM (active),
COc1cccc2c1C(=O)c1c(O)c3c(c(O)c1C2=O)C[C@@](O)(C(C)=O)C[C@H]3O[C@H]1C[C@H](N)[C@H](O)[C@H](C)O1,2.61 µM (active),
CN[C@H]1[C@@H](O)[C@@H]2O[C@@H]3O[C@H](C)CC(=O)[C@]3(O)O[C@@H]2[C@@H](NC)[C@H]1O,,9.44%
O=S(=O)(O)CCSSCCS(=O)(=O)O,,-5.21%
"Cc1c2oc3c(C)ccc(C(=O)NC4C(=O)NC(C(C)C)C(=O)N5CCCC5C(=O)N(C)CC(=O)N(C)C(C(C)C)C(=O)OC4C)c3nc-2c(C(=O)NC2C(=O)NC(C(C)C)C(=O)N3CCCC3C(=O)N(C)CC(=O)N(C)C(C(C)C)C(=O)OC2C)c(N)c1=O (stereo not given) (I: TVP[Sar][NMeV] / II: TVP[Sar][NMeV]; ester I:1-I:C, II:1-II:C; linker I:N-II:N via Actinocin(9to1); configuration not given here)",0.0293 µM (active),
C=C1C(=CC=C2CCC[C@]3(C)[C@@H]([C@H](C)CCCC(C)(C)O)CC[C@@H]23)C[C@@H](O)C[C@@H]1O,,-13.5%
C[C@H](NCc1ccc2c(c1)nc(NC(=O)c1ccc(-c3cn[nH]c3)s1)n2CCc1ccccc1)C(C)(C)C,3.29 µM (active),
CC(C(C)N1CC(=O)NC(=O)C1)N1CC(=O)NC(=O)C1 (stereo not given),,-14%
Cn1cnc(=N)c2[nH]cnc21,,3.37%
COc1ccc(C(C)=O)c(O)c1,,-15.4%
CS[C@H]1SC[C@@H]2C(=O)N(C)[C@H](C(C)C)C(=O)OC[C@H](NC(=O)c3cnc4ccccc4n3)C(=O)N[C@H](C)C(=O)N(C)[C@@H]1C(=O)N(C)[C@H](C(C)C)C(=O)OC[C@H](NC(=O)c1cnc3ccccc3n1)C(=O)N[C@H](C)C(=O)N2C,,-1.98%
Oc1ccc(-c2ccc(-c3cc(Nc4cccc(CNC5CC5)c4)n[nH]3)cc2)c(O)c1,16.5 µM (active),
COC[C@H](NC(=O)c1cnc(C)s1)C(=O)N[C@@H](COC)C(=O)N[C@@H](Cc1ccccc1)C(=O)[C@@]1(C)CO1,0.208 µM (active),
COc1ccc2c(c1OC)C(=O)OC2[C@H]1c2c(cc3c(c2OC)OCO3)CCN1C (stereo not given in full),,-20.5%
C=CC(=O)Nc1cccc(Nc2nc(NC3CCC(N(C)C)CC3)nc3c2ncn3C(C)C)c1 (stereo not given),0.657 µM (active),
O=C(NCc1ccccc1)[C@H](Cc1ccccc1)NC(=O)[C@@H]1O[C@@H]1C(=O)NCCc1ccc(O)cc1,,-3%
N#Cc1c(NC(=O)c2cccc3ccccc23)sc2c1CCCC2,,-7.89%
